A short description of experiment [1]: AP1 Signaling Pathway (AID 357).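 Further: ME-180 reporter cells stimulated with EGF at its EC50 level; on the % scale 0 is the no-effect control and ±100 the full control effect.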 To be noted: ME-180 AP-1-bla reporter, EGF-induced, beta-lactamase ratio, 5 h; at 17.2 µM (top of the series) unless noted. The gist of the method:
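Modulation of EGF-driven AP-1 transcription was assessed with a beta-lactamase reporter in ME-180 cells. Compound and EC50 EGF were co-incubated 5 hours at 37 °C before 2.5-hour CCF4 loading at room temperature and dual-emission reading.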

A short description of experiment [2]: NFAT Signaling Pathway (AID 444).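 Further: carbachol stimulus at about its EC50 of 1 µM final; on the % scale 0 is the no-effect control and ±100 the full control effect.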 To be noted: Jurkat NFAT-bla M1, carbachol, beta-lactamase ratio, 5 h; at 17.2 µM (top of the series) unless noted. Put shortly: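 Jurkat cells with NFAT-driven β-lactamase reporter and co-expressed M1 receptor, stimulated with carbachol (final 1 uM, ~EC50), compound titration, 5 h at 37 °C. CCF4 loaded 1 h at RT; 460/530 nm ratio gave %activity and AC50.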

A short description of experiment [3]: Stat Signaling Pathway (AID 446).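 Further: ME-180 cervical cancer cells given 40 pM IL-6 alongside compound; SIE-controlled beta-lactamase reporter measured as 460/530 nm FRET emission ratio; on the % scale 0 is the no-effect control and ±100 the full control effect.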 To be noted: ME-180 SIE beta-lactamase reporter, IL-6 stimulated, 5 h; at 17.2 µM (top of the series) unless noted. Put shortly:
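Reporter line: ME-180 cervical carcinoma, SIE-beta-lactamase. Treatment: compound with 40 pM IL-6, 5 hrs, 37 C, in low-serum OPTI-MEM with 10 mM HEPES pH 7.3. Detection: 460/530 nm fluorescence.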

Experiment [4] concerns the target Glucocorticoid receptor (Homo sapiens) (UniProt P04150). Nature of the experiment: GR-GFP Redistribution (AID 450;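 active means compounds whose dose series gives a full or clear partial fitted curve of increased nuclear translocation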; further: potency means the concentration at half of the fitted maximal effect).
The nature of experiment [5]: qHTS Assay for Identification of Small Molecule Agonists for Hypoxia Response Element Signaling Pathway (AID 914; active means well fitted activation curve with a large enough effect in the signal ratio, with a control signal flat, not every such curve was filed as active; the % refers to the signal ratio; further: % of control where 0% means no effect). To be noted: ME-180 (cervical carcinoma) HRE-bla reporter, beta-lactamase ratio, CoCl2, 17 h; activation: hits give high values. The gist of the method:
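Positive modulation of EC50 CoCl2-induced hypoxia response element signaling is measured in ME-180 cells with a beta-lactamase reporter. Compounds are titrated, incubation runs 17 hours, and %Activity derives from the blue/green ratio.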
A general note: In qHTS, concentration-response curves come from the screen itself.

For experiment [6], the target named is Mitogen-activated protein kinase 10 (Mus musculus) (UniProt Q61831). Nature of the experiment: JNK3 AlphaScreen Assay (AID 530).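 Further: kinase came from lysate of stimulated human HepG2 cells; signal reports phosphorylation of biotinylated GST-cJun 1-79 at Ser73 with 10 µM ATP; on the % scale 0 is the no-effect control and ±100 the full control effect.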 Put shortly: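 Pre-activated (IL-1β/TNFα) JNK3 in HepG2 lysates phosphorylates biotin-GST-cJun(1-79), 10 uM ATP; anti-phospho-cJun(Ser73) AlphaScreen read at room temperature, pH 7.6 Tris buffer. Compounds pre-incubated 15 min as titrations.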
A general note: Alpha assays give light when donor and acceptor beads are brought close together.

For experiment [7], the target named is 3',5'-cyclic-AMP phosphodiesterase 4B (Homo sapiens) (UniProt Q07343). Nature of the experiment: qHTS Assay for Inhibitors of PDE-IV (AID 607; active means well fitted activation curve with a large enough effect in the main read-out, with a control signal flat, not every such curve was filed as active; further: % of control where 0% means no effect). Put shortly: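 Cell-based read-out of cAMP via a modified cyclic nucleotide-gated channel and membrane potential dye (535/590 nm) in HEK293 cells expressing PDE4 endogenously. Compounds tested up to 22.9 uM final; 100 uM RO 20-1724 reference.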
Sequence of 3',5'-cyclic-AMP phosphodiesterase 4B (Homo sapiens) (Q07343 whole entry, looked up): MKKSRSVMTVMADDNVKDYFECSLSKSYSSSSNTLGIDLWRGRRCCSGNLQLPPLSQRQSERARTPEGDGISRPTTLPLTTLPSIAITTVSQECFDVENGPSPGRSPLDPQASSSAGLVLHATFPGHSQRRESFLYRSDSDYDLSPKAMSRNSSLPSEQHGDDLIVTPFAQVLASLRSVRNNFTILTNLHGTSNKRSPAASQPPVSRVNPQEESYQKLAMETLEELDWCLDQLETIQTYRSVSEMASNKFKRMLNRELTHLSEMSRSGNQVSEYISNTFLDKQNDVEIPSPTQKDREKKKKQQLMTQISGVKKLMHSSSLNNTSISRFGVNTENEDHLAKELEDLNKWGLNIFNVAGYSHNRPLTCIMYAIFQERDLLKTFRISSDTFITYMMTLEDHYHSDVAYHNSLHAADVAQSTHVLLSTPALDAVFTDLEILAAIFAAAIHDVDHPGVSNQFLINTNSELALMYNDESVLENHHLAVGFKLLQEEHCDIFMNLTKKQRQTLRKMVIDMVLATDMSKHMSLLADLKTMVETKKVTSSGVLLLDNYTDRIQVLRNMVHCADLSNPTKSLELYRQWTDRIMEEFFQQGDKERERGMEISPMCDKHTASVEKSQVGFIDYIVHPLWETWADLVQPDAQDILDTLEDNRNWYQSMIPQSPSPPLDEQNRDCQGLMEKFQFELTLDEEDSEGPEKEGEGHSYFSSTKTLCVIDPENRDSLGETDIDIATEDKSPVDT

Experiment [8] deals with ATP-dependent 6-phosphofructokinase (Trypanosoma brucei brucei) (UniProt O15648). Nature of the experiment: qHTS Assay to Find Inhibitors of T. brucei phosphofructokinase: hit validation (AID 492961; active means well fitted curve in the direction sought with a large enough effect; an effect the other way counts as inactive or inconclusive; further: on the % scale 0 is the no-effect control and ±100 the full control effect). The gist of the method: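 Luminescence from ADP-Glo reports ADP generated as T. brucei PFK (1.25 nM) phosphorylates 0.5 mM fructose-6-phosphate using 0.1 mM ATP. Reactions ran 45 min at room temperature, pH 8.0.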
Sequence of ATP-dependent 6-phosphofructokinase (Trypanosoma brucei brucei) (O15648 whole entry, looked up): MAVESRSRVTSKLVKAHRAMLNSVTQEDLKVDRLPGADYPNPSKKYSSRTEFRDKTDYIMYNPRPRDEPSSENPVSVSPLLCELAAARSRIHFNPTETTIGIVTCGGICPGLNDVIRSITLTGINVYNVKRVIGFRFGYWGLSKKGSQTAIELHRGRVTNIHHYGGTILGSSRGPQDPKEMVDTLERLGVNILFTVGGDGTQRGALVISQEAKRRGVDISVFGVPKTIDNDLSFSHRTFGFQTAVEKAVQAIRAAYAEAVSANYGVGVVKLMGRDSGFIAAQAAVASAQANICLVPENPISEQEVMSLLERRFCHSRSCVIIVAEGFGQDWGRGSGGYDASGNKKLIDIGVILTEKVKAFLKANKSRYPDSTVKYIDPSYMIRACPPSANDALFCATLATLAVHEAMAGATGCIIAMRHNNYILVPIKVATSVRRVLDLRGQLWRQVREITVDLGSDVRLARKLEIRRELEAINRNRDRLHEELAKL

Experiment [9] concerns the target Ubiquitin carboxyl-terminal hydrolase 1 (Homo sapiens) (UniProt O94782). The experiment can be described thus: Inhibitors of USP1/UAF1: Pilot qHTS (AID 504865; active means well fitted curve in the direction sought with a large enough effect; an effect the other way counts as inactive or inconclusive;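 further: rhodamine fluorescence freed from ubiquitin-rhodamine substrate followed over time; top concentration of the series differs between compounds; on the % scale 0 is the no-effect control and ±100 the full control effect; nearly all actives have a fitted effect of over 35% in size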). The gist of the method: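 In 50mM HEPES pH 7.8 containing 0.5mM EDTA, 1mM TCEP, 0.1 mg/ml BSA and 0.01% Tween-20, 1nM USP1/UAF1 is exposed to compound for 15 min, then Ub-Rho (150nM final) is added and fluorescence is read over time.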

Experiment [10] addresses Luciferin 4-monooxygenase (Photinus pyralis) (UniProt P08659). Nature of the experiment: Biochemical firefly luciferase enzyme assay for NPC (AID 624030; active means well fitted curve in the direction sought with a large enough effect; an effect the other way counts as inactive or inconclusive;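 further: purified P. pyralis luciferase at 10 nM with luciferin and ATP substrate; 0% = DMSO and -100% = full luciferase inhibition by PTC124 control; nearly all actives have a fitted effect of over 70% in size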). The gist of the method: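 Purified P. pyralis luciferase at 10 nM in 50 mM Tris Acetate (final), luminescence read within 5 minutes of enzyme addition to compounds. Activity normalised to PTC124 versus DMSO; concentration-response curves classed by r2, magnitude and activity.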

A short description of experiment [11]: S16 Schwann cell viability assay (CellTiter-Glo assay) (AID 624031; active means well fitted curve in the direction sought with a large enough effect; an effect the other way counts as inactive or inconclusive;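 further: native untransfected S16 rat Schwann cells; plate controls were DMSO-treated cells for no effect and cell-free wells for full effect; nearly all actives have a fitted effect of over 70% in size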). Put shortly: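 Counter-screen for cytotoxicity: parental S16 rat Schwann cells lacking the PMP22 reporters, treated 24 h with compound, viability from cellular ATP by CellTiter-Glo luminescence, normalized to DMSO (0%) and no-cell wells.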
Experiment [12] is described as follows: S16 Schwann cell PMP22 intronic element firefly luciferase assay (AID 624032; active means well fitted curve in the direction sought with a large enough effect; an effect the other way counts as inactive or inconclusive;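 further: plate controls were DMSO for no effect and PTC124 positive control mean for full effect; nearly all actives have a fitted effect of over 30% in size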). The gist of the method: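 Rat S16 Schwann cells stably carrying firefly luciferase driven by a PMP22 intronic element, in 10% FBS, treated 24 h at 37 C. ONE-Glo luminescence normalized to PTC124 control and DMSO (0%); curves classed by r2, magnitude and activity.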
Experiment [13] is described as follows: S16 Schwann cell PMP22 intronic element beta-lactamase assay (AID 624044; calls by dose curve;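 further: 0% = DMSO and -100% = potassium clavulanate positive control; nearly all actives have a fitted effect of over 15% in size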). To be noted: S16 rat Schwann cells, PMP22 element beta-lactamase FRET, 24 h; ratio activity, negative = inhibition: at 38.3 µM (top of the series). Put shortly:
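Rat S16 Schwann cells with beta-Lac driven by a PMP22 intronic element, compound-treated 24 h at 37 °C. LiveBLAzer FRET B/G read: 460 nm normalized to potassium clavulanate vs DMSO; 535 nm FRET as viability; concentration-effect curves classified.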

A further experiment deals with ATS189. The experiment can be described thus: qHTS profiling for inhibitors of Plasmodium falciparum proliferation (AID 504749; active means well fitted curve in the direction sought with a large enough effect; an effect the other way counts as inactive or inconclusive; further: nearly all actives have a fitted effect of over 60% in size; further: potency means the concentration at half of the fitted maximal effect;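 on activity, negative = inhibition: 0% = DMSO vehicle and full inhibition = artemisinin control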). To be noted: P. falciparum in erythrocytes, SYBR Green DNA, 72 h; series mostly up to 28.7 µM. The gist of the method:
(§1)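 P. falciparum-infected erythrocytes (0.3% parasitemia, 2.5% hematocrit) incubated with compound 72 h at 37 C, 5% CO2. Parasite DNA detected by SYBR Green after lysis, overnight at room temperature; normalised to 0.29 uM artemisinin and DMSO.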

The next experiment relates to CP262. The experiment is described as above. To be noted: P. falciparum in erythrocytes, SYBR Green DNA, 72 h; series mostly up to 28.7 µM. Put shortly: as §1
Another experiment deals with CP297. The experiment is described as above. To be noted: P. falciparum in erythrocytes, SYBR Green DNA, 72 h; series mostly up to 28.7 µM. The gist of the method: as §1
The subject of another experiment is CP335. Described as above. To be noted: P. falciparum in erythrocytes, SYBR Green DNA, 72 h; series mostly up to 28.7 µM. Put shortly: as §1
For the next experiment, the system named is Dd2. Described as above. To be noted: P. falciparum in erythrocytes, SYBR Green DNA, 72 h; series mostly up to 28.7 µM. Put shortly:
as §1

Another experiment concerns TAB109. Described as above. To be noted: P. falciparum in erythrocytes, SYBR Green DNA, 72 h; series mostly up to 28.7 µM. The gist of the method: as §1
Another experiment has as its system W2. The description is as above. To be noted: P. falciparum in erythrocytes, SYBR Green DNA, 72 h; series mostly up to 28.7 µM. The gist of the method:
as §1

Values without a mark were called inactive. Inconclusive results are not listed. Calls of active or inactive are those of the source. Unless noted, the call rests on the fitted dose curve; in most records, active means well fitted curve in either direction with a large enough effect (not every such curve was filed as active); inconclusive means small, poorly fitted or top-dose-only effect, or another doubt; inactive means flat fitted curve, though single readings scatter. A value given as a limit tells only on which side of the number the result lay.

Sequence of Glucocorticoid receptor (Homo sapiens) (P04150 whole entry, looked up): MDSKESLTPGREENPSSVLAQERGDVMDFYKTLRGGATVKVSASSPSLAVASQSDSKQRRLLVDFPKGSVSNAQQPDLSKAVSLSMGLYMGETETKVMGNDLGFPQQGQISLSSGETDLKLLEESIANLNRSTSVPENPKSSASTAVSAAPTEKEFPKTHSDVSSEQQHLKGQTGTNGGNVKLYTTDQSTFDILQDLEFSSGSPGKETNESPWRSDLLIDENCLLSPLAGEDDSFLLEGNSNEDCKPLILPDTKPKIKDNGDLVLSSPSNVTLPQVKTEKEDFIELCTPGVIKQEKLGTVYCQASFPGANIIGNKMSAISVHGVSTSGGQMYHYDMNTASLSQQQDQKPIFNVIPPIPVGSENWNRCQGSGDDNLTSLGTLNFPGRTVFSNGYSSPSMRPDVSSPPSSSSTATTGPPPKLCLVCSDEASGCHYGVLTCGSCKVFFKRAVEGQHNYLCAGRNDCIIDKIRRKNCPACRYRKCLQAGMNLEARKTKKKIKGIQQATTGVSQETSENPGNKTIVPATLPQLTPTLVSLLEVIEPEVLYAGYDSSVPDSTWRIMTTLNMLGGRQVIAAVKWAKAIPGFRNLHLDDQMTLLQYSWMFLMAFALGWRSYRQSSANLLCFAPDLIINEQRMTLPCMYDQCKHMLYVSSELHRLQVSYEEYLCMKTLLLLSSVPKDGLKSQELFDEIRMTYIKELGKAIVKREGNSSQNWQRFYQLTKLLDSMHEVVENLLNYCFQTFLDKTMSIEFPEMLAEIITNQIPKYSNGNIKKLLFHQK
Sequence of Luciferin 4-monooxygenase (Photinus pyralis) (P08659 whole entry, looked up): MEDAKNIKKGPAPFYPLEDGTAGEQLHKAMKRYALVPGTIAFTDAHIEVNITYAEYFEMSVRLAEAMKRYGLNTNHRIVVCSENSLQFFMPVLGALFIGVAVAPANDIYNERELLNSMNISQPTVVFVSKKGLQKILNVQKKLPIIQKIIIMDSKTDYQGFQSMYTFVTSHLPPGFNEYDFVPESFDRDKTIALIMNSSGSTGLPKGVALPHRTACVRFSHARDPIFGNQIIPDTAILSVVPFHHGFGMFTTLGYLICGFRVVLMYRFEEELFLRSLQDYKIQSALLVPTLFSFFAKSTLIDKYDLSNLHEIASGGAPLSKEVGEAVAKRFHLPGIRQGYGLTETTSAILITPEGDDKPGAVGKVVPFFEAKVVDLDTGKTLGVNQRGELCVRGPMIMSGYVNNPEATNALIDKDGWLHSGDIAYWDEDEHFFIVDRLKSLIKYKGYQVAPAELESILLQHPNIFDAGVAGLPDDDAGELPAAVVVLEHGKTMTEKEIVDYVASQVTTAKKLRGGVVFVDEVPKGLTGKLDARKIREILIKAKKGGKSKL
Sequence of Ubiquitin carboxyl-terminal hydrolase 1 (Homo sapiens) (O94782 whole entry, looked up): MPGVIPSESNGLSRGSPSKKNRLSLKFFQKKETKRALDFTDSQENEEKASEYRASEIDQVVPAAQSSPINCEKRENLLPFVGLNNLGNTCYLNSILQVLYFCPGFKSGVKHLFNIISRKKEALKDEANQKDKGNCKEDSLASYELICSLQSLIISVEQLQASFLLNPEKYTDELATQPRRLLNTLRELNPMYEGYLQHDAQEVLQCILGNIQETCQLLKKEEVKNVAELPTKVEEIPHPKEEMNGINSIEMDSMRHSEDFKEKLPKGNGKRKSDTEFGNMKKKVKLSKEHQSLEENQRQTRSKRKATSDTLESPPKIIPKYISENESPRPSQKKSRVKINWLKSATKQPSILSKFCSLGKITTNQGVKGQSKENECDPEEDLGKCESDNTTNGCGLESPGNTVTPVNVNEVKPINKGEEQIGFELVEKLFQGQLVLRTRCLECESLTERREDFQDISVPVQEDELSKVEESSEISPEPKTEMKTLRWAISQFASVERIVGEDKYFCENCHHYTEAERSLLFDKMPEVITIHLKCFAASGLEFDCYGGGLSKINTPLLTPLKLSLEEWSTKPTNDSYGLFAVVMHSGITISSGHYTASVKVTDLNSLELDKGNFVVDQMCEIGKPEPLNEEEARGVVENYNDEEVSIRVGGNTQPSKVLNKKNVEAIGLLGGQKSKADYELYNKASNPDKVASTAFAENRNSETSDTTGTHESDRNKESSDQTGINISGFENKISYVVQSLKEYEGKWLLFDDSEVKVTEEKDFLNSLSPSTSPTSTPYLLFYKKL

Regarding `COc1cc(NC2=CC(=O)CC(C)(C)C2)cc(OC)c1OC`, the activity change, negative = inhibition in [1] is 7.47%; in experiment [2], -11.1%. Moreover, the activity, negative = inhibition in [3] is 15.1%. Moreover, in experiment [4], the Potency was more than 20.6 µM. In addition, the activation in [5] is -12.9%.
In the same order, the values of `CCOC(=O)c1c(CNCCN(CC)CC)n(C)c2cc(Br)c(OC)cc12` are 5.94%, 5.36%, -6.2%, more than 20.6 µM and -9.75%.
For `CC(=O)N1CCN(c2nc(CC(C)C)c3c(c2C#N)CCC3)CC1`, the values for the activity change, negative = inhibition in [1] and in [2] were -24.1% and -8.91%, respectively. Also, in experiment [3], the activity, negative = inhibition was -3.38%. For the same compound, the Potency in experiment [4] is more than 20.6 µM. Moreover, the activation in [5] was 24.5%.
For `CCCCOc1cccc(-c2nnc(N)s2)c1`, the activity change, negative = inhibition is -19.6% in experiment [1] and 7.5% in experiment [2]. The Potency in experiment [4] was more than 20.6 µM.
On to `CCCSc1nc(C)c(CC(=O)O)c(=O)[nH]1`, for which the activity change, negative = inhibition was -6.75% in experiment [1] and 13% in experiment [2]. Moreover, the activity, negative = inhibition in experiment [3] was -1.03%. Also, the Potency in [4] was more than 20.6 µM. In experiment [5], the activation is 11%.
On to `CN(CCNC(=O)c1ccc(/C=N/O)nc1)Cc1ccccc1`, for which the values for the activity change, negative = inhibition in experiment [1] and in [2] were 0.297% and -21.1%, respectively. Also, the activity, negative = inhibition in experiment [3] was -0.957%. The Potency in [4] is more than 20.6 µM. Moreover, the activation in experiment [5] was 9.65%.
For `CC(=O)Nc1ccccc1O`, the activity change, negative = inhibition in experiment [1] was 0.55%; in [2], 16%. Besides, the activity, negative = inhibition in experiment [3] was 2.83%. Also, the activation in [5] was 8.91%.
In the case of `CCC[C@H]1C[C@H](C(=O)N[C@@H]([C@H]2O[C@@H](SC)[C@@H](O)[C@@H](O)[C@@H]2O)[C@H](C)Cl)N(C)C1`, the activity change, negative = inhibition in experiment [1] is -4.04%; in [2], 0.269%. Further, the activity, negative = inhibition in experiment [3] is 1.36%. The Potency result in experiment [6], in experiment [7], in experiment [8], in experiment [9], in experiment [10] and in experiment [11] was “inactive” in each case. Besides, the Potency entry (in [12]; in [13]; with ATS189) was “inactive” in each case. The Potency with CP262 was 0.0151 µM (active); in the experiment on CP297 it was 0.0601 µM (active); in the experiment with CP335, 0.0601 µM (active); with Dd2, 0.0447 µM (active); in the experiment on TAB109, 0.0316 µM (active); in the experiment with W2, 0.0426 µM (active).

For the origin of these results see PubChem BioAssay (NCATS).
